Rows were chosen to be rich in hits. Some 6.2% of all compounds tested hit in one or more screens of this group.
Cardio protect – cardioprotection against H2O2-induced cell death, primary screen, uHTS, H9c2 cells, ATPLite luminescence | actives 0.63% (n = 360,000) | protection from H2O2 cell death, % at 20 µM | H9c2 cardiomyocytes, H2O2 injury protection, 2 h;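 active = compounds giving at least 50% protection of heart cells from peroxide-induced death in the single-dose screen, raw or plate-pattern-corrected value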;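 also: 0% = DMSO wells with peroxide and 100% = DMSO wells without peroxide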
Mot1-301 SUMO – yeast Mot1-301 growth rescue at high temperature, primary screen, SUMOylation pathway inhibitor project, S. cerevisiae, ATP luminescence, 38.5C; S. cerevisiae Mot1-301 growth rescue; percent above DMSO median, 100 means doubled; growth rescue, % at 18.8 µM; actives 1% (n = 320,000); AID 2716, 2010;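 active = every valid replicate shows activation above 250% relative to neutral control wells; inactive = the rest, any valid replicate at or below 250%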;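 also: OY570 slx delta 5 strain wells were the positive control but not used for scaling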
AHR activator – AHR activators, primary screen, cell-based, luminescence, luciferase reporter, human | AHR-responsive luciferase reporter cells | AID 2796, 2010 | actives 2.5% (n = 320,000) | Aryl hydrocarbon receptor (Homo sapiens), P35869 | activation, % at 5 µM; in the data active = activation above about 47%;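 also: 0% = vehicle wells and 100% = reference agonist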
GRIN3A LBD mod – binders of NR3A ligand-binding domain, primary screen, biophysical, differential scanning fluorimetry, uHTS. Glutamate receptor ionotropic, NMDA 3A (GRIN3A) ligand-binding domain. NR3A LBD differential scanning fluorimetry, Tm shift; 0% = protein alone, 100% = glycine-bound protein. Tm shift relative to glycine control, % at 25 µM. actives 2.5% (n = 340,000);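 active = melting temperature shift of at least 10% of the positive control shift, at one fixed dose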
AI-2 QS modul – Vibrio harveyi AI-2 quorum sensing modulators, primary screen, JMH597 strain, luminescence/OD600 ratio; Vibrio harveyi JMH597 AI-2 luminescence/OD600 ratio, 9 h; hits give low values; strain lacks LuxN and CqsS sensors; 0 = neutral-control median; activity change, % at 7.5 µM; actives 0.4% (n = 300,000); AID 2094, 2009; in the data active = activity change below about -75%, passing the limit was not always enough; inconclusive = no clear call, values can overlap the other calls;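 also: luminescence divided by OD600 gain over 9 h not by final OD600 alone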
NTR1 ag – agonists of human NTR1, primary screen, imaging, U2OS cells, beta-arrestin-GFP, high content. activation, % at 20 µM. Neurotensin receptor type 1 (Homo sapiens), P30989. NTR1-U2OS beta-arrestin-GFP spot imaging, agonist mode. AID 493036, 2011. actives 0.17% (n = 330,000);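 active = activation at or above 40% of the spot to cytoplasm intensity ratio, with at least 20 cells analyzed; inconclusive = wells under 20 cells, flagged as cytotoxic or low count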;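 also: 0% = DMSO without peptide and 100% = 100 nM NTR1 peptide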
Target sequence (P30989 whole entry, looked up): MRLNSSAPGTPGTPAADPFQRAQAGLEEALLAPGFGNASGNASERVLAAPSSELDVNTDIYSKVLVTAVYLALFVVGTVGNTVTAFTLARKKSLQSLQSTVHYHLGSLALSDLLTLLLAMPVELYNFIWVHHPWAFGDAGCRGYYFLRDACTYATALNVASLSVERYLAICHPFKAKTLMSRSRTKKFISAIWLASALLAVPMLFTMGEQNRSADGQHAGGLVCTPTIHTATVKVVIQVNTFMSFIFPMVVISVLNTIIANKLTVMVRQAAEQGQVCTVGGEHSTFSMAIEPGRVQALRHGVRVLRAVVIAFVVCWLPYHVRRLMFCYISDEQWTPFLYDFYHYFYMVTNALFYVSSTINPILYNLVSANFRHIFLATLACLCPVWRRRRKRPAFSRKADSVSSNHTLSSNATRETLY
Yeast Mot1 SUMO – growth restoration of Mot1-301 yeast on galactose, dose response, SUMO pathway inhibitor project, whole organism, S. cerevisiae, ATP luminescence, cherry-picked samples; 2,300 tested, under 10 active; S. cerevisiae Mot1-301 galactose growth, 24 h; -100 = growth of slx-deleted rescue strain; shares compounds with Mot1-301 SUMO; growth activity, percent, % at 42 µM; AID 493004, 2010;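 active = Signal drops as the depositor expects, and the fitted half-maximal dose is no more than ten times the top valid tested dose; inconclusive = Poor fit, or a flat curve whose signal drops by 30% to 70%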;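 also: more negative values mean stronger growth rescue toward the control strain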
Numbers without * were called inactive; ? = inconclusive; nt = no result shown; + = active, no number; [ ] = remark or other dose.

SMILES	Cardio protect	Mot1-301 SUMO	AHR activator	GRIN3A LBD mod	AI-2 QS modul	NTR1 ag	Yeast Mot1 SUMO
CN(C)c1cc(-c2cccc(C(F)(F)F)c2)oc(=O)c1Cl	-3	148	12	-1	30	0	nt
O=S(OCCN1CCOCC1)C(c1ccccc1)c1ccccc1 (stereo not given)	6	nt	nt	0	nt	nt	nt
Cc1ccc(C(=O)NC(Cc2c[nH]c3ccccc23)C(=O)O)o1 (stereo not given)	-8	+	33	-1	25	0	0
CN(c1ccccc1)c1ccc(/C=C/[N+](=O)[O-])cc1	-19	804*	7	16*	?	nt	-3
CCOC(=O)C1=C[C@@H](C2CCCCC2)N(S(=O)(=O)c2ccc([N+](=O)[O-])cc2)[C@H]1c1ccccc1	-10	nt	nt	nt	nt	nt	nt
Cn1c2ccccc2c(=O)c2c(=O)n(-c3ccc(F)cc3)c(C3CCCCC3)nc21	1	nt	nt	-2	nt	nt	nt
Cc1c(NP(=O)(c2ccc(Br)cc2)c2ccc(Br)cc2)c(=O)n(-c2ccccc2)n1C	15	381*	6	0	13	1	0
COc1ccccc1Cc1c(-c2ccc(C#N)cc2)nc2c3ccccc3ccn12	5	nt	nt	nt	nt	nt	nt
C=CCn1c(-c2ccc(OC)cc2)nc2ccccc21	-26	396*	5	-4	14	1	0
Cc1cccc(CN2C(=O)CSc3ccc(C(=O)NC4CC4)cc32)c1	3	-8	1	-2	-5	2	nt
CCc1nc2ccc(C(=O)NCCCN3CCN(c4ccccc4F)CC3)cc2nc1CC	3	-2	5	-3	4	4	nt
c1coc(C2OCC3(CO2)COC(c2ccco2)OC3)c1 (stereo not given)	6	523*	-1	0	-9	2	-1
CCN(CC)S(=O)(=O)c1ccc(N2CCCC2)c(C(=O)OCC(=O)Nc2cc(C)on2)c1	1	544*	1	-1	8	2	0
COc1ccc(N2CCN(C(=O)C3CCCN(S(=O)(=O)c4ccc5c(c4)oc(=O)n5C)C3)CC2)cc1 (stereo not given)	-10	450*	1	-3	10	0	0[21 µM]
Cn1c(NCc2ccco2)nc2c1c(=O)n(Cc1ccc(Cl)cc1)c(=O)n2C	51*	+	11	15*	-8	1	1
COc1ccccc1N1CCN(CCN2C(=O)C3CCCCN3C2=O)CC1 (stereo not given)	-6	454*	2	0	27	0	0
Cc1cc(NS(=O)(=O)c2ccc(CC(C)C)cc2)no1	-5	33	2	-1	-59	0	nt
COc1ccc(NC2=C(C)C(=O)CC2)cc1	0	594*	2	-4	13	0	0
O=C1COc2ccc(C(=O)COC(=O)c3ncc(Cl)c(Cl)c3Cl)cc2N1	1	851*	14	0	nt	0	0
CC1CN(c2ccc([N+](=O)[O-])cc2Cl)CCN1S(C)(=O)=O (stereo not given)	-4	-16	0	1	4	5	nt
Cc1cc(C)c2cc(C)c3nnc(SCC(=O)NCc4ccc5c(c4)OCO5)n3c2c1	16	621*	8	3	35	5	0
O=C(CCNS(=O)(=O)c1cccc2nsnc12)NCCC1=CCCCC1	16	712*	12	1	21	-2	0
Cc1ccc(NC(=O)COC(=O)c2csc3c2CCC(C)C3)cc1S(=O)(=O)N1CCCCC1 (stereo not given)	-8	+	-1	-8	3	0	0
Cc1cc(C)cc(C(=O)N2CCC3(CC2)NCCc2[nH]cnc23)c1	4	396*	6	1	28	0	0
O=S1(=O)C=C(Sc2nnc(-c3ccccc3)o2)c2ccccc21	-22	917*	-6	8	-32	-1	-2
SMILES	Cardio protect	Mot1-301 SUMO	AHR activator	GRIN3A LBD mod	AI-2 QS modul	NTR1 ag	Yeast Mot1 SUMO
COc1cccc(N(C(C)=O)c2nc(C)cc(C)c2C#N)c1	7	-8	9	1	36	0	nt
Cc1ccc(NC(=O)Nc2ccc3c(c2)CCC3)cc1C	-4	-6	5	-7	31	0	nt
CN(CCOc1ccc(Br)cc1)C(=O)CNC(=O)c1ccc2ccccc2c1	-15	6	7	-12	nt	1	nt
COc1ccc(C2=Nn3c(nnc3-c3ccco3)SC2)cc1	18	533*	4	-5	48	0	-1
O=c1[nH]c(/C=C/c2ccc(Br)cc2)nc2ccccc12	-17	11	-3	-2	21	3	nt
CN(C)S(=O)(=O)c1cc(NC(=O)CSc2nn(-c3ccc(Cl)cc3)c(=S)s2)ccc1Cl	-8	555*	5	16*	30	23	1
Nc1ncnc2nc(SCC(=O)N3CCN(c4ccccc4)CC3)[nH]c12	-4	+	1	0	15	-1	0
Cc1ccc(Nc2c(-c3ccc(C)o3)nc3ncccn23)cc1	1	7	3	-2	10	1	nt
COC(=O)Cc1cc(=O)[nH]c(Nc2nc3ccccc3o2)n1	6	nt	38	4	7	0	nt
COC(=O)CCCC(=O)NCC1(N(C)Cc2ccccc2)Cc2ccccc2C1	0	387*	2	1	11	0	1
O=C(COc1ccccc1Cl)NCCCNC(=O)c1ccco1	-1	147	3	-1	18	0	nt
COc1cccc(S(=O)(=O)N(C)C[C@@H]2Oc3cc(C#CCN(C)C)ccc3S(=O)(=O)N([C@H](C)CO)C[C@@H]2C)c1	22	nt	nt	nt	nt	nt	nt
O=C(Nc1ccc(OCc2ccccc2)cc1)Nc1nnc([C@H]2C[C@H](O)[C@@H](CO)O2)s1	-2	nt	nt	nt	nt	nt	nt
C=CCc1c(C)nc(-c2ccccc2)nc1N/N=C/c1ccccc1	1	1	33	0	8	3	nt
COCCCN1C(=O)C(CC(=O)NCCN2CCOCC2)CC(C(=O)N(C(C)C)C(C)C)=C1C (stereo not given)	-2	nt	nt	nt	nt	nt	nt

Screening data as filed in PubChem BioAssay.
